GPR151 ag = activators of human GPR151; Q8TDV0; PathHunter beta-arrestin GPR151 cells, luminescence; activation, % at 11.2 µM; hit rate 1% among 650,000; in the data active means activation above about 4.9%;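 further: 0% = median of compound wells and 100% = cells with positive control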
MITF inh = blocks human microphthalmia-associated transcription factor | inhibition, % at 2.6 µM | hit rate 0.91% among 650,000 | AlphaScreen MITF homodimerization, bead proximity signal; in the data active means inhibition above about 50%;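 further: 0% = vehicle wells with protein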
FBW7 act = human FBW7 E3 ligase activation, primary screen; AID 1259310; AlphaScreen FBW7–phospho-cyclin E peptide binding, activator screen; normalized activity (activation), % at 26.1 µM; hit rate 0.13% among 650,000; Q969H0; in the data active means normalized activity above about 1.9%;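 further: purified mutant Fbw7 with reduced substrate affinity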
Target sequence (Q969H0 whole entry, looked up): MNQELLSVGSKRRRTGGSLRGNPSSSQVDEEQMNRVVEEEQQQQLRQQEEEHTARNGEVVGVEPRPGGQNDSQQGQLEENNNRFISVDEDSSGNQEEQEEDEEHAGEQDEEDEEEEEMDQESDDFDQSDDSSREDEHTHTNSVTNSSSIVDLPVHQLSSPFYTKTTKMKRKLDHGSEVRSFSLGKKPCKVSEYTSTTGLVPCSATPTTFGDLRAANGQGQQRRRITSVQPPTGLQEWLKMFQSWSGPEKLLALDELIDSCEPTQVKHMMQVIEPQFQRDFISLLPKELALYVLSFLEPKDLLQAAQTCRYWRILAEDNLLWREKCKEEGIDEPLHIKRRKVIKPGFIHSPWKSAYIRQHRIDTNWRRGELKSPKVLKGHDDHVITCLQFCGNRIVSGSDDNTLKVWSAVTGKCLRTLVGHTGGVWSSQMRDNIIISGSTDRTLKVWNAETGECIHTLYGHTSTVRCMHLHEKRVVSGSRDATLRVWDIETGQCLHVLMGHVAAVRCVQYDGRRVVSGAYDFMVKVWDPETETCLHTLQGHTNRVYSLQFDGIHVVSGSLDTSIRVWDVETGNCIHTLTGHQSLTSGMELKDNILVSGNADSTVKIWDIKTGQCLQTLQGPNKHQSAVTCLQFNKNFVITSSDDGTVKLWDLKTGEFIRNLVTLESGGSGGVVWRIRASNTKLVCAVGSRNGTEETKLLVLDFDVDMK
TEAD-YAP inh = TEAD-YAP interaction inhibition | inhibition, % at 9.12 µM | hit rate 1.4% among 640,000 | AID 1259422 | HEK-TIYL cells, TEAD-Gal4/YAP UAS-luciferase luminescence; in the data active means inhibition above about 32%;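 further: 0% = median of test compound wells and 100% = reference inhibitor wells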
* marks the source's active call; other numbers are inactive results. An excerpt weighted towards active compounds, which were near 3.5% of everything screened.

SMILES	GPR151 ag	MITF inh	FBW7 act	TEAD-YAP inh
O=C(N/N=C/c1cc2c([nH]1)CCCC2)c1n[nH]c2c1CCC2	-1.3	20.9	-0.1	33.0*
Nc1ncnc(N2CCc3ccccc32)c1[N+](=O)[O-]	1.9	-2.8	-0.1	36.2*
O=C1CCCN1c1ccc(S(=O)(=O)Nc2ccc(F)c(Cl)c2)cc1	1.2	-2.1	0.0	46.5*
COc1ccc(NC(=O)/C(Cl)=C\c2ccccc2)cc1	-2.4	22.9	0.2	45.1*
O=c1c(CN2CCN(c3ccccn3)CC2)coc2ccccc12	-0.6	39.7	0.0	38.2*
CCCCC(=O)NC(c1ccco1)c1cc([N+](=O)[O-])c2cccnc2c1O (stereo not drawn)	-0.8	9.9	0.1	3.3
Cc1ccc(Nc2cc(C)nn2-c2nc(C)cc(=O)[nH]2)cc1	-1.0	14.3	-1.2	58.0*
COc1ccc(C2=CC(c3cccc(OC)c3)n3ncnc3N2)cc1 (stereo not drawn)	1.9	1.9	0.1	42.6*
COc1ccccc1/C=N/NC(=O)NC12CC3CC(CC(C3)C1)C2	-1.0	9.6	-0.1	9.2
c1cc(Cn2ccnc2)cc(Nc2nccc(-c3cncc(N4CCOCC4)c3)n2)c1	0.7	-4.7	-0.8	87.3*
O=C1C(C=Nc2ccccc2O)=C(O)c2ccccc21	-8.1	1.0	-0.3	48.9*
CCOC(=O)c1c(-c2ccc(OCC)cc2)csc1NC(=O)/C=C/C(=O)O	-0.6	16.4	0.5	48.2*
O=C(CNC(=O)c1cccs1)OCc1c(F)cccc1Cl	0.7	3.2	0.1	-0.6
COc1ccc2c(c1)C(=NO)c1cc(OC)ccc1-2	-0.1	12.2	-0.1	-17.1
COc1ccc(CC(=O)Nc2cc(-c3cnn(C)c3)ccn2)cc1	-0.5	-5.7	0.1	43.4*
Cc1cc(C(F)(F)F)c(N)c(SCC(=O)Nc2nc3ccccc3s2)n1	0.8	-3.5	0.3	65.4*
COc1ccccc1CNc1nc(C)nc2sc(C)c(C)c12	1.9	0.5	-0.1	46.0*
O=C(/C=C\Nc1ccc2c(c1)OCO2)c1ccccc1	0.5	1.9	0.4	73.8*
c1ccc(-c2nc(NC3CC3)cc(-c3cccnc3)n2)nc1	0.9	-152.4	0.3	43.6*
Cc1cccc(C(=O)N/N=C/c2ccccc2F)c1	0.3	-8.9	-0.1	-8.6
COc1ccc(CC(=O)Nc2cc(Nc3ccccc3-c3ncccn3)c(C(F)(F)F)cn2)cc1	0.5	-3.1	-0.2	-4.3
COc1cccc(OC)c1C(=O)Nc1ccc2c(c1)OCCO2	0.5	3.5	0.3	-6.9
Cc1cccc2c(=O)nc3n(c12)CC(O)=C3c1nc2ccccc2[nH]1	0.1	2.2	-0.1	-4.7
C=CCN(CC(=O)NC(C)CC)S(=O)(=O)c1ccc(Cl)c(C(F)(F)F)c1 (stereo not drawn)	-2.5	3.8	-0.1	-4.4
CCN1C(=O)C2C(c3ccccc3F)NC(C(=O)OC)(c3ccccc3)C2C1=O (stereo not drawn)	1.2	0.0	0.0	4.7
SMILES	GPR151 ag	MITF inh	FBW7 act	TEAD-YAP inh
Fc1cccc(CN2CCN(Cc3nc(-c4ccccn4)no3)CC2)c1	-0.1	11.0	0.2	-9.2
COc1ccc(NS(=O)(=O)c2ccc(N/N=C/c3ccc[nH]3)c([N+](=O)[O-])c2)cc1	-0.7	-3.3	0.0	-5.1
O=C(CCCl)Nc1nc2c(s1)CCc1ccccc1-2	1.4	11.5	0.5	34.6*
O=C(CNCCc1ccccc1)Nc1ccccc1N1CCCCCC1	3.2	24.5	-0.2	-8.5
Cc1ccc2sc(-c3ccc(N4C(=O)C5CC=CC(C)C5C4=O)cc3)nc2c1 (stereo not drawn)	2.5	6.8	0.0	6.8
c1ccc(CN2CCC(Nc3ccnc(-c4csc5ccccc45)n3)CC2)cc1	-1.8	-6.0	-0.1	-0.8
CN(Cc1ccccc1)c1ccnc2c(-c3cccc(C(=O)O)c3)cnn12	-4.4	-13.9	-0.3	89.1*
Cc1cccc(C2CCCN(C(=O)CC3(c4ccccc4F)CC(=O)N(C)C3=O)C2)c1 (stereo not drawn)	1.4	-0.5	-0.1	0.1
OC(COc1ccccc1)CN1CCOCC1 (stereo not drawn)	-0.2	-1.4	-0.1	1.4
Cc1ccc(-n2nc3c(c2NC(=O)c2cc([N+](=O)[O-])ccc2Cl)CS(=O)(=O)C3)cc1	2.0	5.0	-0.3	16.3
Cc1ccc2nc(-c3ccc(OC(=O)c4ccc(Br)o4)cc3)sc2c1	0.9	8.3	0.1	65.0*
Cn1/c(=N/N=C/c2ccc(C(=O)O)cc2)sc2ccccc21	-3.4	-6.0	0.1	-48.6
Cc1cc(/C=N/Nc2nc(N)ncc2[N+](=O)[O-])c(C)n1-c1ccccc1F	-6.9	14.4	-0.3	63.1*
Cc1ccc(/C=C2/SC(=S)N(CCC(=O)O)C2=O)o1	-0.1	38.5	-0.1	0.7
Cc1cccn2c(=O)c3cc(C(=O)NCc4ccccc4)sc3nc12	0.0	-3.0	0.0	-1.9
COc1cccc(Cn2c(=O)n(CCCCC(=O)NC3CCCCC3)c(=O)c3ccccc32)c1	-1.3	-14.6	-0.1	1.2
CCN(CC)S(=O)(=O)c1ccc(C(=O)NCc2nnc(SCC(=O)N3CCc4ccccc43)n2-c2ccc(F)cc2)cc1	0.9	1.9	0.0	2.9
CCNC(=O)Nc1ccc2nc(N3CCN(C)CC3)cc(C)c2c1	-0.8	2.2	-0.2	3.1
Cc1ccc(CNC(=O)c2cccnc2SCC(=O)Nc2ccc(C(C)C)cc2)cc1	3.0	27.4	0.1	4.5
CCN1CCN(C(=O)c2cc3c(=O)[nH]c4ccc(C)cc4c3s2)CC1	1.0	18.4	0.0	37.4*
Nc1ccc(S(=O)(=O)O)c2cccc(O)c12	-0.3	70.9*	-1.2	11.6
O=C(Nc1ccc(-c2cc3ccccc3oc2=O)cc1)c1cc(Br)ccc1Cl	-0.5	-2.5	0.3	-27.9
CC(CNC(=O)c1ccc2c(c1)CC(c1nc3ccc(-c4ccnc(N)n4)cc3[nH]1)CO2)c1ccccc1 (stereo not drawn)	0.0	-1.7	1.9*	41.2*
c1ccc2cc(-c3cnn4c(NC5CCCNC5)ccnc34)ccc2c1 (stereo not drawn)	-0.3	0.4	-0.2	65.1*
Cc1nc2c(c(C)nn2C(C)(C)C)c(C)c1CCC(=O)N1CCCCC1	0.3	13.0	0.0	34.6*
SMILES	GPR151 ag	MITF inh	FBW7 act	TEAD-YAP inh
CCCC1NC(=S)N(C2CCCCC2)C1=O (stereo not drawn)	0.7	-9.1	0.0	-7.3
CSc1ccccc1NC(=O)N1CCC(CO)(Cc2cccc(F)c2)CC1	-0.4	8.0	0.0	1.8
O=C(CSc1nc2ccc(NC(=O)c3ccccc3Cl)cc2s1)Nc1cccc([N+](=O)[O-])c1	-0.3	9.9	0.1	32.2*
Cc1nc(N2CCC(C(=O)NCC3CCOCC3)CC2)nc2cc3c(cc12)CCC3	0.3	-7.2	0.1	-24.9
Cc1cc(NCCOc2ccccc2)nc(Nc2ccc(N3CCOCC3)cc2)n1	-1.9	3.8	-0.4	42.9*
O=C(Nc1ccc2oc(-c3ccc4ccccc4c3)nc2c1)c1cccc(Cl)c1Cl	-0.8	17.5	1.9*	-11.1
Cc1cc(C)c(C(N)=O)c(SCC(=O)Nc2nccs2)n1	0.0	1.8	0.4	-3.2
OCCC1CN(Cc2cccn2-c2ncccn2)CCN1Cc1ccsc1 (stereo not drawn)	-0.8	17.1	0.2	-4.2
CCc1ccc(OCC(=O)Nc2nccs2)c(Br)c1	-7.7	9.2	0.4	95.0*
COc1ccc(N(CN2C(=O)C3CCC(C)CC3C2=O)C(C)=O)cc1 (stereo not drawn)	3.0	-0.4	0.0	-12.1
NNC(=O)/C(=C/c1ccc([N+](=O)[O-])cc1)NC(=O)c1ccco1	0.3	-0.9	-0.2	50.1*
COc1cc(NC(=O)c2cccnc2)c2ncccc2c1	0.2	0.8	-0.1	78.8*
